Assay results: PubChem BioAssay (EPA / NIEHS)
Records with an inconclusive call do not appear. Active and inactive are the calls of the source. How the source made its calls, unless noted: active means hit-call score of the fitted dose curve at least 0.9, where 1 is the maximum; inconclusive means response in the unintended direction; inactive means score below 0.9.

Columns and labels:
[1] = target: PGR (gene 5241) (UniProt P06401); assay: NVS_NR_hPR: NovaScreen (NVS) Nuclear Receptor Binding Assay for human Progestron Receptor (PR) (AID 2283360);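 further: active means loss of bound radioligand signal versus DMSO baseline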
Outline: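 T47D lysate; tritiated or iodinated radioligand; scintillation count at 18 h. DMSO = negative control/baseline. Primary: 25 uM, duplicate. Secondary: concentration series for actives.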

[2] = target: Glucocorticoid receptor (Homo sapiens) (UniProt P04150); assay: NVS_NR_hGR: NovaScreen (NVS) Nuclear Receptor Binding Assay for human Glucocorticoid Receptor (GR) (AID 2283363);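 further: activity is loss of specific radioligand binding signal relative to DMSO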
Sequence of Glucocorticoid receptor (Homo sapiens) (P04150 whole entry, looked up): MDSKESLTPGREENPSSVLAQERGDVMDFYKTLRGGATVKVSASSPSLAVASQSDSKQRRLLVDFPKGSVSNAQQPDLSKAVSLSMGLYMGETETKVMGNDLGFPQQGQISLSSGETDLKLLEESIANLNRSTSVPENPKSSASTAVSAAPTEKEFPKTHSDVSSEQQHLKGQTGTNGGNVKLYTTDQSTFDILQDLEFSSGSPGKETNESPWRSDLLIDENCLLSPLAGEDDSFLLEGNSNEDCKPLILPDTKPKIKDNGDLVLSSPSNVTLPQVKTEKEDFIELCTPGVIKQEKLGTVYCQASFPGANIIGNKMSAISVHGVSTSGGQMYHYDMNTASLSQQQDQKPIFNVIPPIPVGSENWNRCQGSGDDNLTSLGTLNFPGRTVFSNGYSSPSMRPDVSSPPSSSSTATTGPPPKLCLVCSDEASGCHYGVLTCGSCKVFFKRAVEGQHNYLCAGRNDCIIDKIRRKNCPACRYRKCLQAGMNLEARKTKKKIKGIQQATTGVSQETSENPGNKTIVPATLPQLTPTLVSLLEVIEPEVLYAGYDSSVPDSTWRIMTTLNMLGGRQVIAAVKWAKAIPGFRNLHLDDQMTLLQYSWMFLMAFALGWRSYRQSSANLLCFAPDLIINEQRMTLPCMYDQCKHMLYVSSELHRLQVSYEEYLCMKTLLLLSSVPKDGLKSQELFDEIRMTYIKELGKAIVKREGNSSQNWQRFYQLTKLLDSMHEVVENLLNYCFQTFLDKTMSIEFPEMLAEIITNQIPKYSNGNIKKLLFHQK
Outline: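 Filter scintillation readout of tritiated/iodinated radioligand displaced by test chemical; cell-free extracted protein; 16 h. DMSO = negative control/baseline. Duplicate single-point 25 uM screen, then concentration-response on actives.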

[3] = target: rat Androgen Receptor (AR), Ar (gene 24208) (UniProt P15207); assay: NVS_NR_rAR: NovaScreen (NVS) Nuclear Receptor Binding Assay for rat Androgen Receptor (AR) (AID 2283366)
Sequence of rat Androgen Receptor (AR), Ar (gene 24208) (P15207 whole entry, looked up): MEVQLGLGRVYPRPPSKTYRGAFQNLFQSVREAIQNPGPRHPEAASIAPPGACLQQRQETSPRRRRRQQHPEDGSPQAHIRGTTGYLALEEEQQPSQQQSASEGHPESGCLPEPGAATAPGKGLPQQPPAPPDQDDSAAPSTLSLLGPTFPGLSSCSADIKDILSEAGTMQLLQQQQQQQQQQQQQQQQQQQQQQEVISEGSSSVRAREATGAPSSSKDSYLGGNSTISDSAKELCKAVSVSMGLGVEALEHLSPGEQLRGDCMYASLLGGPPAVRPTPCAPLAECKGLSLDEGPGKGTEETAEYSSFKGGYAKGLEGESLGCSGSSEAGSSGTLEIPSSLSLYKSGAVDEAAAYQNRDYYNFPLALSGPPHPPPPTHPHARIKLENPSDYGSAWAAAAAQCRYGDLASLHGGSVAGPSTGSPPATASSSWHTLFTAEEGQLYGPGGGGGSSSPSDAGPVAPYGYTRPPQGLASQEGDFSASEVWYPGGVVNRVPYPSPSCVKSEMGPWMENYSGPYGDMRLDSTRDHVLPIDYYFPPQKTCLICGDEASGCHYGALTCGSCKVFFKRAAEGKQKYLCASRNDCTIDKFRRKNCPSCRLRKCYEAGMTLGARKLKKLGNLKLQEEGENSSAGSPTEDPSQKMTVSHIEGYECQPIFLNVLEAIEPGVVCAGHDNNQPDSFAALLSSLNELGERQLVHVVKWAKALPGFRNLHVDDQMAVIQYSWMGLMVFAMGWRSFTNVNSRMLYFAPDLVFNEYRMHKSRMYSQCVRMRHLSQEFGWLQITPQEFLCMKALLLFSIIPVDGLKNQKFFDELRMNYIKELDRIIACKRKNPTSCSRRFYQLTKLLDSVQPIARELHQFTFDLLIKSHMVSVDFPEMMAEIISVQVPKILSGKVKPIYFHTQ
Outline: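 Actives from a duplicate single-concentration (25 uM) primary run went on to concentration series. Displacement of radioligand was counted by filtration and scintillation, 18 h post-dose, using prostate extracts from testosterone-pretreated rats, with DMSO as baseline.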

[4] = test system: guinea pig Dopamine Transporter (DAT), gene 100714898; assay: NVS_TR_gDAT: NovaScreen (NVS) Transporter Assay for guinea pig Dopamine Transporter (DAT) (AID 2283369);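 further: active compounds lower bound radioligand signal relative to DMSO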
Outline: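 Scintillation counts of filter-retained radioligand report binding to guinea pig striatal membranes after 2 h. Activity scored as signal loss relative to DMSO, first at 25 uM in duplicate, then in concentration series to 50 uM.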

[5] = target: rat Serotonin Transporter (SERT), Slc6a4 (gene 25553) (UniProt P31652); assay: NVS_TR_rSERT: NovaScreen (NVS) Transporter Assay for rat Serotonin Transporter (SERT) (AID 2283375)
Outline: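 Filtration-based radiodetection quantified loss of specific radioligand binding in rat forebrain membranes after 1 hour of chemical exposure, relative to DMSO. Chemicals were first tested in duplicate at 25 uM.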

[6] = target: Nuclear receptor subfamily 1 group I member 2 (Homo sapiens) (UniProt O75469); assay: NVS_NR_hPXR: NovaScreen (NVS) Nuclear Receptor Binding Assay for human Pregnane X Receptor (PXR) (AID 2283365);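 further: a drop in FRET signal versus DMSO baseline means the compound binds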
Sequence of Nuclear receptor subfamily 1 group I member 2 (Homo sapiens) (O75469 whole entry, looked up): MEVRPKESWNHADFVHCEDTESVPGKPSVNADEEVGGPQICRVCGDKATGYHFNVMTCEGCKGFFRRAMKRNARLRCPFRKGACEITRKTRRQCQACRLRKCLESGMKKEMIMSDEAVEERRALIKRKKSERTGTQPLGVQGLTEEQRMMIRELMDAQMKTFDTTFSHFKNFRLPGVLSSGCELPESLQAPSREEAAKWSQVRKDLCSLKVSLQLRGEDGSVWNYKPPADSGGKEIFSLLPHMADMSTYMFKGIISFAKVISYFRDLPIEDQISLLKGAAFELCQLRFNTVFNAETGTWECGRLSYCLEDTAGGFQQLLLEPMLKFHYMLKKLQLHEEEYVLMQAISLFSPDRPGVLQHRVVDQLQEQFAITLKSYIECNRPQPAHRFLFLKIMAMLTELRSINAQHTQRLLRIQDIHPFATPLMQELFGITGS
Outline: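 Human PXR protein, cell-free; compound added, incubated 2 h, TR-FRET read. Signal decrease vs DMSO = binding. Screened 25 uM duplicate, actives re-run as dilution series.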

[7] = target: Estrogen receptor beta (Homo sapiens) (UniProt Q92731); assay: OT_ER_ERbERb_1440: Odyssey Thera (OT) 24-hour HEK293T Protein-Complementation Assay for Estrogen Receptor-beta/-beta Homodimer (AID 2283380);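 further: scored as signal increase over DMSO baseline for both agonists and antagonists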
Sequence of Estrogen receptor beta (Homo sapiens) (Q92731 whole entry, looked up, the tested form may be a part): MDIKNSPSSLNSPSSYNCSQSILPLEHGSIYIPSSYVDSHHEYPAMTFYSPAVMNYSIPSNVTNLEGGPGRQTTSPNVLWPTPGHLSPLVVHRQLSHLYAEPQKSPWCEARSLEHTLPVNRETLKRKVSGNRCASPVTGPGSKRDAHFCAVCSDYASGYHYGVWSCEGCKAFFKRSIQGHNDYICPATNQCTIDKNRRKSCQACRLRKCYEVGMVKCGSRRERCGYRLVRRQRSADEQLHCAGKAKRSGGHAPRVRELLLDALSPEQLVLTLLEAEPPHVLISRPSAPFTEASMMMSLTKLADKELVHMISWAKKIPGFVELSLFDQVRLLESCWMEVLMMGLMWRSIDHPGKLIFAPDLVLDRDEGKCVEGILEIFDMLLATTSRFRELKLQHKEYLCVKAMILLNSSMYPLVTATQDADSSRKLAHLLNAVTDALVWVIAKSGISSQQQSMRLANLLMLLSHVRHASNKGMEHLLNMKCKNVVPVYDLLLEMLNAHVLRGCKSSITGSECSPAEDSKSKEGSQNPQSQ
Outline: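 HEK293T cells stably expressing ER beta LBD (aa 310-547) homodimer fragment-complementation reporter, dosed 24 h. Cells formaldehyde-fixed, Draq5-stained; gain in nuclear (agonist) or nuclear plus cytoplasmic (antagonist) fluorescence versus DMSO read by laser scanning cytometry.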

[8] = target: Estrogen receptor (Homo sapiens) (UniProt P03372); assay: OT_ERa_GFPERaERE_0480: Odyssey Thera (OT) 8-hour HeLa Transcription Induction Assay for Estrogen Receptor (AID 2283381; active means hit-call score of the fitted dose curve at least 0.9, where 1 is the maximum; inactive means score below 0.9)
Sequence of Estrogen receptor (Homo sapiens) (P03372 whole entry, looked up): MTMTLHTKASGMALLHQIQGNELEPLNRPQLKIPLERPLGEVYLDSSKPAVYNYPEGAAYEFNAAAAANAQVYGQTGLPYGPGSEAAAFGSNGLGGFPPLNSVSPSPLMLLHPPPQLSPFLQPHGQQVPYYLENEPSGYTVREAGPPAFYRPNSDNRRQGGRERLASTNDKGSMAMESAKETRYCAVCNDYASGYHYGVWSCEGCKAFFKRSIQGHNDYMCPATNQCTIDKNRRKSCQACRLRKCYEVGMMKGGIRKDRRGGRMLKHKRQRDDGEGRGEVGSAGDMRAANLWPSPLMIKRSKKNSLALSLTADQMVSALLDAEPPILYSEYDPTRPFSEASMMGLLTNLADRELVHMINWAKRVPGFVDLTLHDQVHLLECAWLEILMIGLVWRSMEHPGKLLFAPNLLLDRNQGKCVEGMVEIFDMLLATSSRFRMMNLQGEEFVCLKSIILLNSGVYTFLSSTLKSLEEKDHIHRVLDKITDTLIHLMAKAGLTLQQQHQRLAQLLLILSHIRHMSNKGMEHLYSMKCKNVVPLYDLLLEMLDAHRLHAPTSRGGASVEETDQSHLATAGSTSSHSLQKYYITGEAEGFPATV
Outline: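 GFP-ERE reporter, HeLa, 8 h exposure. Readout: fluorescence microscopy, high-content image analysis. Fit direction positive vs DMSO negative control.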

[9] = target: Estrogen receptor (Homo sapiens) (UniProt P03372); assay: OT_ERa_GFPERaERE_0120: Odyssey Thera (OT) 2-hour HeLa Transcription Induction Assay for Estrogen Receptor (AID 2283382)
Outline: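 Fluorescence microscopy read-out: inducible fluorescent protein reporter in HeLa cells, imaged 2 h post-dose. Signal increase over DMSO negative control fitted as single primary endpoint via high content image analysis.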

[10] = target: Bile acid receptor (Homo sapiens) (UniProt Q96RI1); assay: OT_FXR_FXRSRC1_0480: Odyssey Thera (OT) 8-hour HEK293T Protein-Complementation Assay for Farnesoid X receptor/SRC-1 Co-activator (AID 2283383)
Sequence of Bile acid receptor (Homo sapiens) (Q96RI1 whole entry, looked up, the tested form may be a part): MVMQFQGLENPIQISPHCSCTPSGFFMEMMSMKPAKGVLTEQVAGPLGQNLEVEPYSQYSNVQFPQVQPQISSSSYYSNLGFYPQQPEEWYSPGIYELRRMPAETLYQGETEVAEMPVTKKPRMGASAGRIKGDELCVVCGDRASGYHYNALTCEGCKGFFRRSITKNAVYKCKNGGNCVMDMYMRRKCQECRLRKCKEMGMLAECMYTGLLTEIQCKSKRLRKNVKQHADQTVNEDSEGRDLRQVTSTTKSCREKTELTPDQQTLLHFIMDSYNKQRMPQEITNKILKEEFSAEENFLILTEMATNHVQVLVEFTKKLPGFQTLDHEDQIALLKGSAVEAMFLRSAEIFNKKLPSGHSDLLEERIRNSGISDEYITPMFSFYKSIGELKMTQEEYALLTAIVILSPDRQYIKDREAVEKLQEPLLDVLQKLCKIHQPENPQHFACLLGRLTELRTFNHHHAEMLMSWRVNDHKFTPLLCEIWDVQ
Outline: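 Fluorescence intensity read-out, 8 h post-dose, HEK293T protein-fragment complementation; FXR bait and SRC-1 prey each linked to reporter fragments. Activity scored as signal increase over DMSO negative control.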

[11] = target: Bile acid receptor (Homo sapiens) (UniProt Q96RI1); assay: OT_FXR_FXRSRC1_1440: Odyssey Thera (OT) 24-hour HEK293T Protein-Complementation Assay for Farnesoid X receptor/SRC-1 Co-activator (AID 2283384)
Outline: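 Fluorescence readout, 24 h post-dose, HEK293T; FXR and SRC-1 fused to complementary reporter fragments, association reconstitutes signal. Positive-direction fit vs DMSO baseline.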

[12] = target: Retinoic acid receptor RXR-alpha (Homo sapiens) (UniProt P19793); assay: OT_NURR1_NURR1RXRa_0480: Odyssey Thera (OT) 8-hour HEK293T Protein Complementation Assay for Nurr1/retinoid X receptor (RXR) (AID 2283385)
Sequence of Retinoic acid receptor RXR-alpha (Homo sapiens) (P19793 whole entry, looked up, the tested form may be a part): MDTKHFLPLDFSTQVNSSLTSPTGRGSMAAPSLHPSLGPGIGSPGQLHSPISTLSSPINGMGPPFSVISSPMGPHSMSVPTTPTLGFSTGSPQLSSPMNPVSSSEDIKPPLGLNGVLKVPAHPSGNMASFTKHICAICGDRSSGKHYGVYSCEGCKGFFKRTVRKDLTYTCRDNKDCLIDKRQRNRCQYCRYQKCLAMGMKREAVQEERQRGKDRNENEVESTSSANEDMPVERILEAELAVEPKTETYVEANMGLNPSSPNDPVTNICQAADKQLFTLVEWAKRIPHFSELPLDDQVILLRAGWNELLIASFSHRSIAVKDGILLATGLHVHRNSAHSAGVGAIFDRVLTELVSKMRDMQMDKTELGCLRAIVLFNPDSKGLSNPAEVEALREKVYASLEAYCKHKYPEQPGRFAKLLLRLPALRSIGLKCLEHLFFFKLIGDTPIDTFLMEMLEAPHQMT
Outline: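 Read-out: fluorescence from protein-fragment complementation between Nurr1 and RXRα in human HEK293T cells, 8 h after dosing. DMSO served as negative control; increased signal counted as activity.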

[13] = target: Retinoic acid receptor RXR-alpha (Homo sapiens) (UniProt P19793); assay: OT_NURR1_NURR1RXRa_1440: Odyssey Thera (OT) 24-hour HEK293T Protein Complementation Assay for Nurr1/retinoid X receptor (RXR) (AID 2283386)
Outline: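 Fluorescence PCA read-out; HEK293T; 24 h post-dose; bait/prey fused to reporter fragments; gain-of-signal fit vs DMSO negative control.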

[14] = target: human Thyroid Receptor Alpha (TRa), THRA (gene 7067) (UniProt P10827); assay: NVS_NR_hTRa_Antagonist: NovaScreen (NVS) Nuclear Receptor Binding Assay for human Thyroid Receptor Alpha Antagonism (TRa) (AID 2283362);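 further: activity is loss of signal relative to DMSO baseline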
Outline: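 Extracted protein, cell-free; 1 h incubation after dosing; AlphaLISA chemiluminescence binding readout. DMSO = baseline/neg ctrl; signal loss = activity. Primary: duplicate, 25 uM; secondary: conc. series on actives.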

[15] = target: human Norepinephrine Transporter (NET), SLC6A2 (gene 6530) (UniProt P23975); assay: NVS_TR_hNET: NovaScreen (NVS) Transporter Assay for human Norepinephrine Transporter (NET) (AID 2283377);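 further: cell-free membrane protein extracted from CHO cells expressing human NET; displacement of radioligand from human NET seen as loss of scintillation signal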
Outline: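 CHO cell extracts expressing the transporter; tritiated or iodinated tracer displaced competitively; filtration plus scintillation readout at 1 h. Single-point duplicates at 25 uM, concentration series for follow-up; activity = signal drop relative to DMSO.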

[16] = target: Peroxisome proliferator-activated receptor gamma (Homo sapiens) (UniProt P37231); assay: NVS_NR_hPPARg: NovaScreen (NVS) Nuclear Receptor Binding Assay for human Peroxisome Proliferator-activated Receptor gamma (PPARg) (AID 2283370)
Sequence of Peroxisome proliferator-activated receptor gamma (Homo sapiens) (P37231 whole entry, looked up): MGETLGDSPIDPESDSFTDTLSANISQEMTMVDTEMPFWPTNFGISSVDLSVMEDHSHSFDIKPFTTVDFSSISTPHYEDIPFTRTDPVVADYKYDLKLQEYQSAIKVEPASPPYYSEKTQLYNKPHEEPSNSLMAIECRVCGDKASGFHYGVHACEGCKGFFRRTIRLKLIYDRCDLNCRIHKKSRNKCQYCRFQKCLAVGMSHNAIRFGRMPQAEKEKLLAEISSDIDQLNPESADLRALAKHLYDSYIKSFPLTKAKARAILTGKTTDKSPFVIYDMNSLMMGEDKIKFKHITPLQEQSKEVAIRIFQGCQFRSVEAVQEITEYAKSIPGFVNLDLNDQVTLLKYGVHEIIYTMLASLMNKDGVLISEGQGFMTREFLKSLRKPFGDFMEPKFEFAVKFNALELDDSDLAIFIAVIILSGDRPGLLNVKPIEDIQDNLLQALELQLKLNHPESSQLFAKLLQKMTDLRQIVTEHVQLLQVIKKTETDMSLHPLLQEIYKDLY
Outline: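 Chemicals were tested first in duplicate at 25 uM, then in concentration series if active. Binding to cell-free PPARg protein was measured by fluorescence polarization after 2 h, with loss of signal scored against DMSO.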

[17] = target: Retinoic acid receptor alpha (Homo sapiens) (UniProt P10276); assay: NVS_NR_hRARa_Agonist: NovaScreen (NVS) Nuclear Receptor Binding Assay for human Retinoic Acid Alpha Receptor Agonism (RAR) (AID 2283361)
Outline: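 TR-FRET signal, 2 h post-dosing; cell-free extracted protein; DMSO = baseline, positive fitting direction; 25 uM single-point duplicate, then concentration series for actives.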

[18] = target: mouse Estrogen Receptor alpha (Era), Esr1 (gene 13982) (UniProt P19785); assay: NVS_NR_mERa: NovaScreen (NVS) Nuclear Receptor Binding Assay for mouse Estrogen Receptor alpha (Era) (AID 2283378);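 further: hit means loss of bound radioligand signal relative to DMSO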
Outline: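 Extracted mouse Era incubated with tritiated or iodinated radioligand plus test chemical, 18 h. Bound fraction separated on filters, counted by scintillation. DMSO = negative control/baseline; duplicate single-point at 25 uM, then concentration-response follow-up.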

Measured: AC50

O=C1C=CC(=O)c2ccccc21
active: [1] 38.6 µM | [2] 4.63 µM | [4] 5.42 µM | [5] 28.9 µM
inactive: [3]

N#CCC#N
inactive: [6] | [7] | [8] | [9]

O=C(NC(=O)c1c(F)cccc1F)Nc1cc(Cl)c(OC(F)(F)C(F)C(F)(F)F)cc1Cl (stereo unspecified)
active: [10] 50 µM | [11] 43.7 µM | [12] 66.5 µM | [13] 50 µM
inactive: [6] | [7] | [8] | [9]

Nc1ccc(N)cc1
inactive: [11] | [12] | [13]
active: [14] 31.7 µM | [6] 25 µM | [7] 12.4 µM

Cc1ccc2nc3sc(=O)sc3nc2c1
active: [2] 1.64 µM

CCOC(=O)C(SP(=S)(OC)OC)c1ccccc1 (stereo unspecified)
active: [15] 9.9 µM
inactive: [1]

O=[N+]([O-])c1ccc(Cl)c([N+](=O)[O-])c1
inactive: [16]
active: [2] 4.52 µM | [3] 3.07 µM | [8] 8.64 µM

CCC[CH2][Sn]([Cl])([Cl])[CH2]CCC
active: [17] 38 µM | [2] 3.88 µM | [6] 5.56 µM | [8] 1.76 µM | [9] 3.3 µM
inactive: [16] | [18] | [7]

C[C@]12CC[C@@H](O)C[C@@H]1CC[C@@H]1[C@@H]2CC[C@]2(C)C(=O)CC[C@@H]12
inactive: [1]

O=S1(=O)OC(c2cc(Br)c(O)c(Br)c2)(c2cc(Br)c(O)c(Br)c2)c2ccccc21
inactive: [18] | [7] | [8] | [9] | [11]
active: [14] 4.18 µM | [2] 0.426 µM | [6] 5.92 µM | [3] 3.11 µM | [16] 2.87 µM | [12] 71.9 µM | [13] 14.4 µM
